Shown are actives, neighbours in structure and some others; about 2.3% of the full set was active somewhere.
CF NFkB inh – blocks PAF-induced NF-kB reporter in cystic fibrosis cells. 360,000 compounds, 0.86% hits. inhibition, % at 5 µM. KKLEB NF-kB-GFP reporter, GFP fluorescence overnight;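 active = at least 50% inhibition at 5 µM, scaled per plate between neutral and stimulator controls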;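 note: PAF is a Pseudomonas aeruginosa culture filtrate used as stimulus; plate controls were PAF-stimulated DMSO wells for no effect and unstimulated DMSO wells for full effect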
LGR2 inh – blocks bursicon-induced cAMP signaling via Drosophila LGR2; inhibition, % at 9.99 µM; HEK293 LGR2, CRE-luciferase, bursicon-stimulated, 4 h; AID 720647; 380,000 compounds, 0.35% hits;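 active = drop in luminescence signal, shown as inhibition above about 50% in the replicate tests, limit read from the data, passing the limit was not always enough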;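 note: agonist challenge used bursicon conditioned medium at about half maximal strength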
KKLEB cytotox – counter-screen for CF NF-kB inhibitors: cytotoxicity; KKLEB CF airway cells viability, ATPlite luminescence, overnight; hits give low values; cells stimulated with P. aeruginosa culture filtrate; activity change (cytotoxicity), % at 5 µM; 360,000 compounds, 0.36% hits;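 active = corrected activity change at or below -50% at 5 µM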
HIF-2a inh – HIF-2a inhibition; 786-0 RCC cells HIF-2a reporter, luciferase luminescence, overnight; 360,000 compounds, 0.72% hits; inhibition, % at 18.8 µM; AID 624352;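 active = inhibition of the luminescence signal of 40% or more relative to plate controls, in a single-dose primary screen at 18.75 µM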
TWEAK-Fn14 inh – TWEAK-Fn14 signaling inhibition. TWEAK-stimulated Fn14 reporter cells, luciferase luminescence, 8 h. inhibition, % at 10 µM. 360,000 compounds, 2% hits. AID 1159606; in the data active = inhibition above about 50%
iPSC survival up – hiPSC single-cell survival enhancement; ATPlite luminescence; 100% = ROCK inhibitor wells, 0% = DMSO; survival enhancement, % at 20 µM; 360,000 compounds, 0.044% hits; AID 602274; in the data active = survival enhancement above about 18%;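 note: cells exposed to compounds for 16 hours before the ATP read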
Mdm2 MdmX conf – Mdm2/MdmX (human) interaction inhibition, confirmed | shares compounds with HIF-2a inh | inhibition, % at 8 µM | 740 compounds, 99% hits | SaOS-2 split-luciferase Mdm2/MdmX complementation, luminescence;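 active = mean inhibition of the luminescence signal across two replicates at or above 26 percent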
HIF-2a inh conf – HIF-2a inhibition, single concentration confirmation; 1,800 compounds, 56% hits; inhibition, % at 18.8 µM; shares compounds with HIF-2a inh; 786-0 RCC cells, HIF-2a luciferase reporter luminescence, overnight;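 active = mean inhibition across four replicates of at least 40 percent at the single tested concentration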
HIF-1a cs – counter-screen for HIF-2a inhibitors: HIF-1a inhibition in MiaPaCa-2 cells; 1,800 compounds, 72% hits; shares compounds with HIF-2a inh; MiaPaCa-2 HIF-1a luciferase reporter, desferoxamine, overnight; inhibition, % at 18.8 µM; AID 651589;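 active = mean inhibition of the reporter signal across four replicates at the single tested dose of 50% or more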
* marks the source's active call; other numbers are inactive results; ? = inconclusive; . = no result given.

SMILES	CF NFkB inh	LGR2 inh	KKLEB cytotox	HIF-2a inh	TWEAK-Fn14 inh	iPSC survival up	others
COCCNC(=O)/C(C#N)=C/c1cn(CC(=O)NCc2ccco2)c2ccccc12	-2	-12	-4	10	-22	-1
O=C(Nc1ccc(N2CCCC2)cc1)c1ccc(Br)o1	-9	.	-6	-339	-46	1
CCNC(=O)C[C@H]1CC[C@@H](NS(=O)(=O)c2ccc(F)cc2)[C@H](CO)O1	.	-4	.	.	.	.
Cc1cc(N)c2cc(NC(=O)/C=C/c3ccccc3Cl)ccc2n1	19	.	-30	96*	34	-1	Mdm2 MdmX conf=103*;HIF-2a inh conf=95*;HIF-1a cs=108*
OCCCNc1c2ccccc2nc2ccccc12	-126	19	6	6	-17	0	Mdm2 MdmX conf=97*
CCN1CCN(CCNC(=O)c2ccc(/C=C3/Sc4ccccc4N(Cc4cccc(Cl)c4)C3=O)cc2)CC1	21	52*	-29	17	-38	0	Mdm2 MdmX conf=102*
O=C(COc1ccccc1)NNC(=S)NC(=O)c1ccccc1	-8	-46	17	-5	1	-1
CCCCNC(=O)C1(C)CCN1C(=O)c1ccccc1Br (stereo not drawn)	0	-4	-5	0	13	-2
C=C1CCc2c([nH]c3ccc(OCC(C)C)cc23)C1=O	29	8	-21	96*	2	-1	HIF-2a inh conf=-6;HIF-1a cs=67*
COc1ccc(/C=C2/SC(=S)N(CCC(=O)N3CCN(C)CC3)C2=O)cc1	-10	-2	-3	24	20	0
CCOC(=O)N1CCN(S(=O)(=O)c2ccc(C(=O)Nc3sc4c(c3C(=O)OC)CCN(C)C4)cc2)CC1	-38	-20	-20	61*	-20	0	HIF-2a inh conf=26;HIF-1a cs=90*
Cc1cc(SC#N)cc(C)c1NC(=O)CCl	49	7	-31	46*	9	-3	HIF-2a inh conf=54*;HIF-1a cs=26
O=C(Cc1ccccn1)N[C@H]1CC[C@H](CCn2cc(-c3ccccc3)nn2)O[C@@H]1CO	.	-1	.	.	.	.
CCOc1ccccc1C(=O)N1CCN(c2cccc(Cl)c2)CC1	41	-4	-30	4	-28	0
COc1ccc(NC(=O)N(C)C[C@H]2OCCCC[C@@H](C)Oc3ccc(NC(=O)Cc4ccccc4)cc3C(=O)N([C@H](C)CO)C[C@@H]2C)cc1	.	-1	.	.	.	.
Cc1nc2cc(-c3ccccc3)nn2c(C)c1CCC(=O)N1CCN(c2ccccc2)CC1	-33	-18	15	69*	1	2	HIF-2a inh conf=79*;HIF-1a cs=53*
CN(C)CC(=O)N[C@H]1CC[C@@H](CC(=O)NCc2ccccc2F)O[C@@H]1CO	.	14	.	.	.	.
O=C(C1CCCC1)N1CC2(C1)[C@@H](c1ccccc1)[C@H](CO)N2C(=O)c1cccnc1	.	9	.	.	.	.
COc1cccc(CNC(=O)COC(=O)c2nc(Cl)c(Cl)c(Cl)c2Cl)c1	30	7	-16	58*	94*	0	HIF-2a inh conf=32;HIF-1a cs=9
C[C@@H]1CN([C@H](C)CO)C(=O)c2cc(C#Cc3cccnc3)cnc2O[C@H]1CN(C)C	.	-22	.	.	.	.
C#CCn1c(S(=O)(=O)Cc2ccc(C)cc2)nc(-c2ccccc2)c1-c1ccccc1	-16	.	16	-17	-52	0	Mdm2 MdmX conf=100*
Cc1cccc(S(=O)(=O)N[C@@H]2CC[C@@H](CCn3cc(-c4ccccn4)nn3)O[C@@H]2CO)c1	.	5	.	.	.	.
CCC(C)(C(=O)NC1CCCC1)N(Cc1ccco1)C(=O)c1ccc2c(c1)OCO2 (stereo not drawn)	-10	.	-9	0	-34	-1
O=[N+]([O-])c1cnc(Sc2ccncn2)s1	75*	5	-14	95*	-25	0	Mdm2 MdmX conf=102*
COCCn1c(N)c(S(=O)(=O)c2cccs2)c2nc3ccccc3nc21	-7	-16	9	14	6	2
SMILES	CF NFkB inh	LGR2 inh	KKLEB cytotox	HIF-2a inh	TWEAK-Fn14 inh	iPSC survival up	others
C[C@@H]1CN([C@H](C)CO)C(=O)c2cc(C#Cc3ccccn3)cnc2O[C@H]1CN(C)C(=O)c1cnccn1	.	0	.	.	.	.
N#C/C(=C\c1ccc(Cl)c([N+](=O)[O-])c1)c1ccccn1	-4	-53	-2	43*	-27	19	HIF-2a inh conf=-19;HIF-1a cs=95*
CCC(=O)Nc1cccc(C(=O)c2ccccc2)c1	-4	-15	10	-48	-32	2
COc1ccccc1OCc1nc(C#N)c(NCCCn2ccnc2)o1	-4	8	-13	3	12	0
COc1ccc(C(=O)c2c(C(F)(F)F)oc3c2C(=O)c2ccccc2C3=O)cc1	88*	.	-83*	27	71*	-4	Mdm2 MdmX conf=97*
O=C(O)C[C@H]1C[C@H]2c3cc(NC(=O)Nc4ccccc4F)ccc3O[C@H]2[C@@H](CO)O1	.	-13	.	.	.	.
O=S(=O)(Nc1ccc(-c2csc(-c3ccccc3)n2)cc1)c1ccc(F)cc1	3	.	7	-28	-1	-1
S=C(NN=C(c1ccccc1)c1ccccn1)N(Cc1ccccn1)Cc1ccccn1	39	13	-22	49*	34	-2	HIF-2a inh conf=68*;HIF-1a cs=100*
COC(=O)CSc1nc(N)c(C#N)c(-c2ccc(O)cc2)c1C#N	12	3	-9	40*	-13	1	HIF-2a inh conf=35;HIF-1a cs=21
COc1ccc(N(C(=O)CCl)C(C(=O)NCCc2ccccc2)c2cccs2)cc1Cl (stereo not drawn)	89*	22	-104*	95*	52*	-3	HIF-2a inh conf=99*;HIF-1a cs=103*
COc1ccc2c(c1)CCCN2C(N)=Nc1ccc(Cl)cc1	-4	0	0	13	-15	0
CCCC#Cc1cnc2c(c1)C(=O)N([C@H](C)CO)C[C@@H](C)[C@H](CN(C)C(=O)c1ccc3c(c1)OCO3)O2	.	1	.	.	.	.
CO[C@H]1CN(C)C(=O)c2ccc(NC(=O)c3nc4ccccc4s3)cc2OC[C@@H](C)NC[C@H]1C	.	-5	.	.	.	.
CCc1ccc(Nc2n[n+](-c3ccccc3)c(-c3ccc(N(CC)CC)cc3)s2)cc1	33	8	1	-123	43	-2
Cc1ccc(/C=C2/SC(=S)N(CCCC(=O)Nc3ccc(O)cc3)C2=O)cc1	-10	-63	4	-8	15	-5	Mdm2 MdmX conf=101*
Cn1nnnc1Sc1ncnc2scc(-c3ccc4c(c3)OCO4)c12	48	?	-22	63*	58*	-2	HIF-2a inh conf=40;HIF-1a cs=78*
O=C(CCN1C(=O)/C(=C/c2ccccc2)SC1=S)N1CCCCCC1	31	-3	-5	67*	-1	-1	Mdm2 MdmX conf=102*

Source: PubChem BioAssay (several laboratories)
